Compound activity (PubChem BioAssay)
OTUD3 inh = inhibitors of human OTUD3 deubiquitinase; OTU domain-containing protein 3 (Homo sapiens), Q5T2D3; purified OTUD3, Ub-rhodamine fluorescence, 2 h; inhibition, % at 25 µM; 47,000 tested, 0.7% active
USP30 inh = inhibitors of human USP30 deubiquitinase | 47,000 tested, 5.3% active | purified USP30, Ub-rhodamine cleavage fluorescence | Ubiquitin carboxyl-terminal hydrolase 30 (Homo sapiens), Q70CQ3 | inhibition, % at 25 µM
USP17 inh = inhibitors of human USP17 deubiquitinase | AID 1645855, 2021 | inhibition, % at 50 µM | Ubiquitin carboxyl-terminal hydrolase 17-like protein 5 (Homo sapiens), A8MUK1 | 47,000 tested, 6.5% active | purified USP17, Ub-rhodamine cleavage fluorescence, 3 h
Target sequence (A8MUK1 whole entry, looked up): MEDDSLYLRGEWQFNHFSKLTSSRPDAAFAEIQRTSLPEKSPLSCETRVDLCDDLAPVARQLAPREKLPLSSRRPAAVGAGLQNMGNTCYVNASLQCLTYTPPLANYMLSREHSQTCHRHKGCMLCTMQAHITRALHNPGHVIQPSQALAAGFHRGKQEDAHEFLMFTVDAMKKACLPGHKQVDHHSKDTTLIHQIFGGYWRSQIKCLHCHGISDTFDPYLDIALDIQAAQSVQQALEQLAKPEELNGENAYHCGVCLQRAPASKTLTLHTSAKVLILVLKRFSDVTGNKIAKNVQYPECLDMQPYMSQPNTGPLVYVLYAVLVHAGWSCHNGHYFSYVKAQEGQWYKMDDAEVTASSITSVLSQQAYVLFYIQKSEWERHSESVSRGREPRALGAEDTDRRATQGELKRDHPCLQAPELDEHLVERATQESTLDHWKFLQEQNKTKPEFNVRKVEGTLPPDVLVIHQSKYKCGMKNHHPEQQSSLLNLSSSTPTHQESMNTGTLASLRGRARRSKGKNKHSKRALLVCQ
USP28 inh = inhibitors of human USP28 deubiquitinase; purified USP28, Ub-rhodamine cleavage fluorescence, 30 min; inhibition, % at 25 µM; Ubiquitin carboxyl-terminal hydrolase 28 (Homo sapiens), Q96RU2; 47,000 tested, 3% active
Large screens that a line does not name were inactive. In the library only some 11% were active in any assay of this set; here they are far more common. Cut-off read from the data, not from the text of the source: active = inhibition above about 30%; inactive = the rest.

Cc1c(-c2noc(-c3ccccn3)n2)nnn1-c1ccc(F)cc1	USP30 inh 60.5, USP17 inh 71.7
COc1ccc(N(C(=O)CCCC(=O)Nc2ccccn2)C(C(=O)NC2CCCCC2)c2ccc(Cl)cc2)c(OC)c1 (centres undefined)	none
O=C(O)CC1(CC(=O)NCc2cccc(Cl)c2)CCCCC1	none
COc1ccc2[nH]c(C(=O)N3CCC(n4cnc5cccnc54)CC3)cc2c1	none
Cc1ccccc1CN1CN(C2CCN(C(=O)c3ccco3)CC2)CC1=O	none
CCN(c1ccccc1)S(=O)(=O)c1ccc(OC)c(NCC(=O)Nc2cccc(C#N)c2)c1	none
CCOc1ccc2c(c1)c(=O)c(C(=O)c1ccc(F)cc1)cn2CC(=O)Nc1ccc(F)cc1	USP17 inh 41 (no result: USP30 inh, USP28 inh)
Cn1cnc2cc(-c3noc(CNC(=O)Cc4ccccc4)n3)ccc21	none (no result: USP30 inh, USP28 inh)
O=C(CCN1C(=O)c2cccnc2Sc2ccccc21)Nc1ccc(Cl)cc1	none
c1cc(-c2noc([C@@H]3CCCN3CC3CC3)n2)cc(N2CCCC2)n1	none
O=C(NCCc1cccnc1)c1nc(-c2cn(-c3nccs3)cn2)n2ccccc12	USP17 inh 45
Cn1c(CCN2CCN(c3ccc(F)cc3)CC2)nc2cc(NC(=O)c3ccc(Cl)cc3)ccc21	USP30 inh 36, USP17 inh 33
COc1ccc(-c2nc(CNS(=O)(=O)c3ccc(OC)cc3)cs2)cc1	USP17 inh 49
O=C(Nc1ccc(Br)cc1)c1cc(=O)[nH]c2ccccc12	USP30 inh 35
Cc1ccc(NC(=O)c2cnc3c(c2)c(=O)n(C)c(=O)n3C)cc1	USP17 inh 62
O=C(Nc1ccc2nc(N3CCOCC3)sc2c1)c1ccncc1	none
CCOC(=O)c1c(-c2ccccc2Cl)csc1NC(=O)CNc1cccc(O)c1	USP17 inh 31.6, USP28 inh 39.0
CC(Cc1ccco1)NC(=O)c1cccc(NC(=O)c2nnc(C3CC3)s2)c1 (centres undefined)	USP17 inh 31
COc1ccc(NC(=O)COC(=O)Cn2cnc3ccccc32)cc1OC	none
O=C(CN1CCN(S(=O)(=O)c2ccc3c(c2)OCCCO3)CC1)N1CCCc2ccccc21	none
CC1=C(C(=O)c2ccc(Cl)cc2)C(c2ccc(C(C)C)cc2)NC(=O)N1 (centres undefined)	USP17 inh 32
Cc1ncccc1NC(=O)[C@H]1CO[C@H]2CCN(Cc3ccco3)C[C@H]2C1	none
O=C(Nc1nonc1-c1ccc(F)cc1)c1ccccc1Br	none
Cc1c(C)c2ccc(OCC(=O)NCc3ccncc3)c(C)c2oc1=O	USP30 inh 81.4, USP17 inh 45.6
Cc1nc(-c2ccccc2)n(Cc2ccc(F)cc2)c(=O)c1CCO	USP28 inh 33 (no result: USP17 inh)
O=c1c2c(-c3ccc(Cl)cc3)csc2ncn1Cc1ccco1	none
O=C(COc1nc2ccccc2nc1N1CCOCC1)Nc1cccc(S(=O)(=O)N2CCCCC2)c1	OTUD3 inh 47
Cc1ccc(N2CC(C(=O)N3CCC(C(=O)Nc4ccccc4C(N)=O)CC3)CC2=O)cc1 (centres undefined)	none
CC1CCN(c2nc3ccccc3nc2SCC(=O)NCCc2ccc(Cl)cc2)CC1	none
Cn1c(N2CCCCCC2)nc2c1c(=O)n(Cc1ccccc1Cl)c(=O)n2C	none
Cc1ccc(NC(=O)c2nnn(-c3ccccc3Br)c2C)cc1C	USP28 inh 84
COc1cc(-c2nc(C(N)=O)c3[nH]c(=O)n(-c4ccc(C)cc4)c3n2)cc(OC)c1OC	USP30 inh 45, USP17 inh 75
Cc1ccccc1OCC(=O)N1CCN(S(=O)(=O)c2ccc3c(c2)OCCCO3)CC1	USP30 inh 37.8
O=C(CSc1nc2ccccc2[nH]1)Nc1ccc2c(c1)OCCO2	USP28 inh 46
CC(C)c1cc(N2CCCCC2)n2nc(-c3cccnc3)nc2n1	none (no result: USP30 inh, USP28 inh)
COc1cccc(NC(=O)N2CCN(c3ncccc3C(F)(F)F)CC2)c1	USP28 inh 42
CNC(=O)c1cccc(Nc2ccn3nc(-c4ccc(C)cc4)cc3n2)c1	none
COc1ccccc1-c1nc2ccccc2n1C1CCN(C(=O)CCN)CC1	none
Cc1c(-c2nc(-c3ccccc3Cl)no2)nnn1-c1cccc(F)c1	USP30 inh 62.2, USP17 inh 35.9
CN1C[C@@]23CN(C(=O)c4ccccn4)C[C@@H](C[C@@H]2S1(=O)=O)O3	none
Cc1cccc(-n2c(=O)[nH]c3c(C(N)=O)nc(-c4ccccn4)nc32)c1	none
CCN(c1ccc(NC(=O)CN2C(=O)NC3(CCCCC3)C2=O)cc1)C(C)C	none
O=C(Nc1nnc(CCc2ccccc2)s1)C(=O)c1c[nH]c2ccccc12	USP30 inh 35
Cc1nc2c(c(=O)[nH]1)C(c1ccc(OCc3ccccc3C)cc1)CC(=O)N2 (centres undefined)	none
Cc1ccc(N(C(=O)CCCC(=O)Nc2ccccn2)C(C(=O)NC2CCCC2)c2ccc(F)cc2)cc1C (centres undefined)	USP30 inh 38, USP17 inh 37
O=C(COC(=O)c1ccc2c(=O)n3c(nc2c1)CCCCC3)NCC1CCCCC1	USP30 inh 65, USP17 inh 55, USP28 inh 41
COc1ccc2nc(SCC(=O)Nc3ccc(NC(C)=O)cc3)c(C)cc2c1	USP17 inh 59.5
COc1ccc(N(C)S(=O)(=O)c2cccc(C(=O)OCC(=O)N(Cc3ccccc3)C(C)C)c2)cc1	USP30 inh 30
COCCn1c(SC(C(=O)Nc2cc(C)ccc2OC)c2ccccc2)nnc1-c1ccc(Cl)cc1 (centres undefined)	none
c1ccc(Cc2nnc(N3CCOCC3)c3ccccc23)cc1	USP28 inh 34
OC(c1ccccn1)c1c[nH]c2ccccc12 (centres undefined)	none
Cc1ccc(NC(=O)c2cc(=O)n(C)c3c2c(=O)n(C)c(=O)n3C)c(C)c1	USP30 inh 61
O=C(Cn1cnc2ccccc2c1=O)NC(c1ccccc1)c1ccccc1	USP30 inh 33.0
Cn1cnnc1-c1cccc(NC(=O)Nc2cccc3ccccc23)c1	USP17 inh 42
COc1ccc2c(CCN=C(NC(C)=O)Nc3nc(C)cc(C)n3)c[nH]c2c1	none (no result: USP30 inh, USP28 inh)
COC(=O)c1ccc(NC(=O)CSc2nc3ncc(Cl)cc3[nH]2)cc1	none
COc1ccc(N2C(=O)[C@@H]3Cc4c([nH]c5ccccc45)C(C)(C)N3C2=O)c(OC)c1	USP17 inh 47
CCC1(C)Cc2c(sc3nc(SCC(=O)Nc4ccc(C(C)=O)cc4)nc(N)c23)CO1 (centres undefined)	USP17 inh 63
COc1cccc(C2c3[nH]c4ccccc4c3C[C@@H]3C(=O)N(CCN4CCOCC4)CC(=O)N23)c1OC (some centres undefined)	none
COc1ccc(COC(=O)C2=C(C)NC(=O)CC2c2cccc([N+](=O)[O-])c2)cc1 (centres undefined)	USP28 inh 85.7
CNC(=O)C1CN(C(=O)c2ccc(OC)cc2)CC12CCCC2 (centres undefined)	OTUD3 inh 55
Cc1nc2c(C)cccn2c(=O)c1Cc1nnc(SCC(=O)Nc2ccccc2)n1C	USP30 inh 32.7, USP17 inh 36.4
CCOC(=O)c1ccc2nc(CCC(=O)NC3CCC(C)CC3)c(=O)n(CC)c2c1 (centres undefined)	none
Cc1ncncc1C(=O)N1CCCC(C)(c2ncc(Cc3cccc(F)c3)o2)C1 (centres undefined)	OTUD3 inh 82
